Unmarked numbers belong to inactive results.
Assays:
Assay in all cases: log2 ratio of Biotin-Ahx-Ub-VS probe labelling (compound/DMSO); higher = less target engagement, active = hit call of the paper (q ≤ 0.05, log2 ratio ≤ -1)
Conditions in all cases: treatment time: 3 h
[1] = compound: ClCC(=O)N[C@H]1CCCc2ccccc12
How it was run: (§1)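 Each value is an average ratio of compound to vehicle, calculated by unpaired t-test. Lysate from HEK293T cells (495 µg per sample) was incubated in triplicate with compound over a concentration range or vehicle for 3 h and then with Biotin-Ahx-Ub-VS (0.5 µM final) for 1 h. Probe-labelled deubiquitinases were captured on NeutrAvidin, digested and run by diaPASEF LC-MS/MS, with Spectronaut label-free quantities normalised to the global median. Ratios are log2, and only proteins with at least two unique peptides were used.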

[2] = compound: CCC1N(CCc2cc(OC)c(Cl)cc12)C(=O)CCl
How it was run: (§2)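 Compound at 50 or 200 µM, or DMSO, was applied for 3 h in triplicate to HEK293T lysate (495 µg per sample, Tris/CHAPS/IGEPAL buffer with protease inhibitors), after which Biotin-Ahx-Ub-VS was added at 0.5 µM final for 1 h. The labelled DUBs were pulled down with NeutrAvidin, digested with LysC and trypsin, and run by diaPASEF LC-MS/MS. Ratios are averaged base-two logs of compound over DMSO from median-normalised label-free quantities by unpaired t-test, counting only proteins with at least 2 unique peptides.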

[3] = compound: CCCC1N(CCc2cc(OC)c(OC)cc12)C(=O)CCl
How it was run: as §2

[4] = compound: CN(Cc1cccc(Br)c1)C(=O)CCl
How it was run: as §2

[5] = compound: CN(Cc1cccc(OCc2ccccc2C)c1)C(=O)CCl
How it was run: as §2

[6] = compound: CN(Cc1ccccc1)C(=O)CCl
How it was run: as §2

[7] = compound: COc1ccc(CN(C)C(=O)CCl)cc1
How it was run: as §2

[8] = compound: COc1cccc(CN(CCCc2ccccc2)C(=O)CCl)c1
How it was run: as §2

[9] = compound: ClCC(=O)N1CCc2cc(Cl)c(Cl)cc2C1
How it was run: as §2

[10] = compound: ClCC(=O)N1CCc2nc(ncc2C1)-c1ccccc1
How it was run: as §2

[11] = compound: ClCC(=O)N1CCc2nocc2C1
How it was run: as §2

[12] = compound: ClCC(=O)N1CCc2scc(Br)c2C1
How it was run: as §2

[13] = compound: ClCC(=O)NC(C1CCCC1)c1cccs1
How it was run: as §2

[14] = compound: CCC1N(CCc2sccc12)C(=O)CCl
How it was run: as §2

[15] = compound: CN1c2ccccc2C(CS1(=O)=O)NC(=O)CCl
How it was run: as §2

[16] = compound: Cl.ClCC(=O)N1CCc2ncncc2C1
How it was run: as §2

[17] = compound: Cl.Cn1ncc2C(CCCc12)NC(=O)CCl
How it was run: as §2

[18] = compound: ClCC(=O)NC1CCOc2ccccc12
How it was run: as §2

[19] = compound: ClCC(=O)NC1CCCc2ccccc12
How it was run: as §1

[20] = compound: ClCC(=O)N[C@@H]1CCCc2ccccc12
How it was run: as §1

## ATXN3 (UniProt P54252)
Chain of UniProt P54252 (P54252 whole entry): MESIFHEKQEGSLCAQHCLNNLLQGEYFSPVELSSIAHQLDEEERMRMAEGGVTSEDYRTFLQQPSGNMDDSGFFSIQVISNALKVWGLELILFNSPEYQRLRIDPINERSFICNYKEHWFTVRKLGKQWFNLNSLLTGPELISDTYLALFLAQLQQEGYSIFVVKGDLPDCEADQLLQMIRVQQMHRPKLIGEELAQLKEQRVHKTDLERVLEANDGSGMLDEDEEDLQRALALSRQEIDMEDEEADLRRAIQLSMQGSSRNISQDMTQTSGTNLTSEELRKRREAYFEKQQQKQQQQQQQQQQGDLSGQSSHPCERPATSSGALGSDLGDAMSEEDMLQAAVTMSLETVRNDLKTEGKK
[1]; compound concentration: 3.13uM
  log2 ratio of Biotin-Ahx-Ub-VS probe labelling: -0.152
[1]; compound concentration: 6.25uM
  log2 ratio of Biotin-Ahx-Ub-VS probe labelling: -0.297
[1]; compound concentration: 12.5uM
  log2 ratio of Biotin-Ahx-Ub-VS probe labelling: -0.125
[1]; compound concentration: 25uM
  log2 ratio of Biotin-Ahx-Ub-VS probe labelling: -0.266
[1]; compound concentration: 50uM
  log2 ratio of Biotin-Ahx-Ub-VS probe labelling: -0.171
[1]; compound concentration: 100uM
  log2 ratio of Biotin-Ahx-Ub-VS probe labelling: -0.0739
[1]; compound concentration: 200uM
  log2 ratio of Biotin-Ahx-Ub-VS probe labelling: -0.312
[2]; compound concentration: 50uM
  log2 ratio of Biotin-Ahx-Ub-VS probe labelling: -0.248
[2]; compound concentration: 200uM
  log2 ratio of Biotin-Ahx-Ub-VS probe labelling: -1.54 (active)
[3]; compound concentration: 50uM
  log2 ratio of Biotin-Ahx-Ub-VS probe labelling: 0.126
[3]; compound concentration: 200uM
  log2 ratio of Biotin-Ahx-Ub-VS probe labelling: -0.435
[4]; compound concentration: 50uM
  log2 ratio of Biotin-Ahx-Ub-VS probe labelling: -0.252
[4]; compound concentration: 200uM
  log2 ratio of Biotin-Ahx-Ub-VS probe labelling: -0.624
[5]; compound concentration: 50uM
  log2 ratio of Biotin-Ahx-Ub-VS probe labelling: -0.719
[5]; compound concentration: 200uM
  log2 ratio of Biotin-Ahx-Ub-VS probe labelling: -1.1 (active)
[6]; compound concentration: 50uM
  log2 ratio of Biotin-Ahx-Ub-VS probe labelling: -0.361
[6]; compound concentration: 200uM
  log2 ratio of Biotin-Ahx-Ub-VS probe labelling: -0.872
[7]; compound concentration: 50uM
  log2 ratio of Biotin-Ahx-Ub-VS probe labelling: -0.229
[7]; compound concentration: 200uM
  log2 ratio of Biotin-Ahx-Ub-VS probe labelling: -0.842
[8]; compound concentration: 50uM
  log2 ratio of Biotin-Ahx-Ub-VS probe labelling: -0.391
[8]; compound concentration: 200uM
  log2 ratio of Biotin-Ahx-Ub-VS probe labelling: -0.729
[9]; compound concentration: 50uM
  log2 ratio of Biotin-Ahx-Ub-VS probe labelling: -0.915
[9]; compound concentration: 200uM
  log2 ratio of Biotin-Ahx-Ub-VS probe labelling: -2.63 (active)
[10]; compound concentration: 50uM
  log2 ratio of Biotin-Ahx-Ub-VS probe labelling: -0.221
[10]; compound concentration: 200uM
  log2 ratio of Biotin-Ahx-Ub-VS probe labelling: -1.26 (active)
[11]; compound concentration: 50uM
  log2 ratio of Biotin-Ahx-Ub-VS probe labelling: -0.325
[11]; compound concentration: 200uM
  log2 ratio of Biotin-Ahx-Ub-VS probe labelling: -1.08 (active)
[12]; compound concentration: 50uM
  log2 ratio of Biotin-Ahx-Ub-VS probe labelling: -0.485
[12]; compound concentration: 200uM
  log2 ratio of Biotin-Ahx-Ub-VS probe labelling: -1.78 (active)
[13]; compound concentration: 50uM
  log2 ratio of Biotin-Ahx-Ub-VS probe labelling: 0.0786
[13]; compound concentration: 200uM
  log2 ratio of Biotin-Ahx-Ub-VS probe labelling: -0.141

## UCHL3 (UniProt P15374)
Chain of UniProt P15374 (P15374 whole entry): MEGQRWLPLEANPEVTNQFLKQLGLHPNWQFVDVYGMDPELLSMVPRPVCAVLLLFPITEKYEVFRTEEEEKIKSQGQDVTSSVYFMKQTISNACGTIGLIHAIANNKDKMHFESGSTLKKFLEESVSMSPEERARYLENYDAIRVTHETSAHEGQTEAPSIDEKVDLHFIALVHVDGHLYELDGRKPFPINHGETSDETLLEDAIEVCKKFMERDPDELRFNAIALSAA
[14]; compound concentration: 50uM
  log2 ratio of Biotin-Ahx-Ub-VS probe labelling: -0.196
[14]; compound concentration: 200uM
  log2 ratio of Biotin-Ahx-Ub-VS probe labelling: -0.314
[15]; compound concentration: 50uM
  log2 ratio of Biotin-Ahx-Ub-VS probe labelling: -0.297
[15]; compound concentration: 200uM
  log2 ratio of Biotin-Ahx-Ub-VS probe labelling: -0.153
[16]; compound concentration: 50uM
  log2 ratio of Biotin-Ahx-Ub-VS probe labelling: -0.183
[16]; compound concentration: 200uM
  log2 ratio of Biotin-Ahx-Ub-VS probe labelling: -0.417
[17]; compound concentration: 50uM
  log2 ratio of Biotin-Ahx-Ub-VS probe labelling: -0.099
[17]; compound concentration: 200uM
  log2 ratio of Biotin-Ahx-Ub-VS probe labelling: 0.0584
[18]; compound concentration: 50uM
  log2 ratio of Biotin-Ahx-Ub-VS probe labelling: -0.019
[18]; compound concentration: 200uM
  log2 ratio of Biotin-Ahx-Ub-VS probe labelling: -0.018
[19]; compound concentration: 0.78uM
  log2 ratio of Biotin-Ahx-Ub-VS probe labelling: -0.0289
[19]; compound concentration: 1.56uM
  log2 ratio of Biotin-Ahx-Ub-VS probe labelling: 0.0129
[19]; compound concentration: 3.13uM
  log2 ratio of Biotin-Ahx-Ub-VS probe labelling: -0.0693
[19]; compound concentration: 6.25uM
  log2 ratio of Biotin-Ahx-Ub-VS probe labelling: 0.048
[19]; compound concentration: 12.5uM
  log2 ratio of Biotin-Ahx-Ub-VS probe labelling: 0.0678
[19]; compound concentration: 25uM
  log2 ratio of Biotin-Ahx-Ub-VS probe labelling: -0.149
[19]; compound concentration: 50uM
  log2 ratio of Biotin-Ahx-Ub-VS probe labelling: 0.0701
[19]; compound concentration: 100uM
  log2 ratio of Biotin-Ahx-Ub-VS probe labelling: 0.149
[19]; compound concentration: 200uM
  log2 ratio of Biotin-Ahx-Ub-VS probe labelling: -0.0196
[20]; compound concentration: 0.78uM
  log2 ratio of Biotin-Ahx-Ub-VS probe labelling: -0.0917
[20]; compound concentration: 1.56uM
  log2 ratio of Biotin-Ahx-Ub-VS probe labelling: -0.101
[20]; compound concentration: 3.13uM
  log2 ratio of Biotin-Ahx-Ub-VS probe labelling: 0.0215
[20]; compound concentration: 6.25uM
  log2 ratio of Biotin-Ahx-Ub-VS probe labelling: 0.0584
[20]; compound concentration: 12.5uM
  log2 ratio of Biotin-Ahx-Ub-VS probe labelling: -0.0931
[20]; compound concentration: 25uM
  log2 ratio of Biotin-Ahx-Ub-VS probe labelling: -0.0862
[20]; compound concentration: 50uM
  log2 ratio of Biotin-Ahx-Ub-VS probe labelling: -0.186
[20]; compound concentration: 100uM
  log2 ratio of Biotin-Ahx-Ub-VS probe labelling: -0.142
[20]; compound concentration: 200uM
  log2 ratio of Biotin-Ahx-Ub-VS probe labelling: -0.0506
[1]; compound concentration: 0.78uM
  log2 ratio of Biotin-Ahx-Ub-VS probe labelling: -0.0451
[1]; compound concentration: 1.56uM
  log2 ratio of Biotin-Ahx-Ub-VS probe labelling: -0.0987
[1]; compound concentration: 3.13uM
  log2 ratio of Biotin-Ahx-Ub-VS probe labelling: 0.048
[1]; compound concentration: 6.25uM
  log2 ratio of Biotin-Ahx-Ub-VS probe labelling: 0.105
[1]; compound concentration: 12.5uM
  log2 ratio of Biotin-Ahx-Ub-VS probe labelling: -0.0766
[1]; compound concentration: 25uM
  log2 ratio of Biotin-Ahx-Ub-VS probe labelling: -0.0628
[1]; compound concentration: 50uM
  log2 ratio of Biotin-Ahx-Ub-VS probe labelling: -0.0352
[1]; compound concentration: 100uM
  log2 ratio of Biotin-Ahx-Ub-VS probe labelling: -0.00864
[1]; compound concentration: 200uM
  log2 ratio of Biotin-Ahx-Ub-VS probe labelling: -0.0634
[2]; compound concentration: 50uM
  log2 ratio of Biotin-Ahx-Ub-VS probe labelling: 0.093
[2]; compound concentration: 200uM
  log2 ratio of Biotin-Ahx-Ub-VS probe labelling: -0.266
[3]; compound concentration: 50uM
  log2 ratio of Biotin-Ahx-Ub-VS probe labelling: -0.509
[3]; compound concentration: 200uM
  log2 ratio of Biotin-Ahx-Ub-VS probe labelling: -0.431
[4]; compound concentration: 50uM
  log2 ratio of Biotin-Ahx-Ub-VS probe labelling: -0.149
[4]; compound concentration: 200uM
  log2 ratio of Biotin-Ahx-Ub-VS probe labelling: -0.181
[5]; compound concentration: 50uM
  log2 ratio of Biotin-Ahx-Ub-VS probe labelling: -0.479
[5]; compound concentration: 200uM
  log2 ratio of Biotin-Ahx-Ub-VS probe labelling: -0.262
[6]; compound concentration: 50uM
  log2 ratio of Biotin-Ahx-Ub-VS probe labelling: -0.409
[6]; compound concentration: 200uM
  log2 ratio of Biotin-Ahx-Ub-VS probe labelling: -0.314
[7]; compound concentration: 50uM
  log2 ratio of Biotin-Ahx-Ub-VS probe labelling: -0.297
[7]; compound concentration: 200uM
  log2 ratio of Biotin-Ahx-Ub-VS probe labelling: -0.108
[8]; compound concentration: 50uM
  log2 ratio of Biotin-Ahx-Ub-VS probe labelling: -0.15
[8]; compound concentration: 200uM
  log2 ratio of Biotin-Ahx-Ub-VS probe labelling: -0.296
[9]; compound concentration: 50uM
  log2 ratio of Biotin-Ahx-Ub-VS probe labelling: -0.0194
[9]; compound concentration: 200uM
  log2 ratio of Biotin-Ahx-Ub-VS probe labelling: -0.59
[10]; compound concentration: 50uM
  log2 ratio of Biotin-Ahx-Ub-VS probe labelling: -0.0966
[10]; compound concentration: 200uM
  log2 ratio of Biotin-Ahx-Ub-VS probe labelling: -0.705
[11]; compound concentration: 50uM
  log2 ratio of Biotin-Ahx-Ub-VS probe labelling: -0.331
[11]; compound concentration: 200uM
  log2 ratio of Biotin-Ahx-Ub-VS probe labelling: -0.399
[12]; compound concentration: 50uM
  log2 ratio of Biotin-Ahx-Ub-VS probe labelling: -1.73 (active)
[12]; compound concentration: 200uM
  log2 ratio of Biotin-Ahx-Ub-VS probe labelling: -4.16 (active)
[13]; compound concentration: 50uM
  log2 ratio of Biotin-Ahx-Ub-VS probe labelling: -0.0539
[13]; compound concentration: 200uM
  log2 ratio of Biotin-Ahx-Ub-VS probe labelling: -0.088

From the supplement of paper PMC11732987, “Enantioselective OTUD7B fragment discovery through chemoproteomics screening and high-throughput optimisation” (Communications Chemistry, 2025)
